The supplement of paper PMC10849652
Targets with a hit are over-represented here; the source holds about 7,900 in all. About 0.6% of all pairs of compound and target were hits.

Tests used:
Assay in all cases: log2 fold change, soluble protein after heating vs DMSO (PISA); higher = thermal stabilisation; K562 cells, 10 uM, 30 min; active = over 0.2 and 3.5 SD of the protein, either way, in both replicates (recomputed)
[1] = compound: CC1=C(C=C(C=C1)NC(=O)C2=CC(=CC=C2)C(C)(C)C#N)NC3=CC4=C(C=C3)N=CN(C4=O)C
In short: (§1)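 K562 cells at 2×10^6 cells/mL were treated for 30 min with 10 μM compound, and aliquots were heated for 3 min over 48°C-58°C before pooling. Extraction used PBS with 0.5% NP-40 at 4°C, and soluble protein was the supernatant after 21,000xg for 90 min, measured by TMTpro 16plex LC-MS/MS with channel sums equalised. Thermal stability values, relative to control samples and from duplicates, are log2 fold changes.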

[2] = compound: CC1=C(C=C(C=C1)NC(=O)C2=CC(=CC=C2)N(C)C)NC(=O)C3=CC=C(C=C3)O
In short: as §1

[3] = compound: CC1=CC=C(C=C1)SC2=C3C=C(SC3=CN=C2)C(=O)N
In short: as §1

[4] = compound: CC1=NC(=CC=C1)C2=C(N=C(N2)C(C)(C)C)C3=CC4=NC=CN=C4C=C3
In short: as §1

Nexturastat A = compound: CCCCN(Cc1ccc(C(=O)NO)cc1)C(=O)Nc1ccccc1 [Nexturastat A]
In short: as §1

vemurafenib = compound: CCCS(=O)(=O)Nc1ccc(F)c(C(=O)c2c[nH]c3ncc(-c4ccc(Cl)cc4)cc23)c1F [vemurafenib]
In short: as §1

[5] = compound: CCCS(=O)(=O)Nc1ccc(F)c(C(=O)c2c[nH]c3ncc(Cl)cc23)c1F
In short: as §1

[6] = compound: CCCc1cc(C)[nH]c(=O)c1CNC(=O)c1cc(-c2ccnc(N3CCN(C)CC3)c2)cc2c1cnn2C(C)C
In short: as §1

givinostat = compound: CCN(CC)Cc1ccc2cc(COC(=O)Nc3ccc(C(=O)NO)cc3)ccc2c1 [givinostat]
In short: as §1

barasertib = compound: CCN(CCCOc1ccc2c(Nc3cc(CC(=O)Nc4cccc(F)c4)[nH]n3)ncnc2c1)CCOP(=O)(O)O [barasertib]
In short: as §1

Measured: log2 fold change

PHKA2 (UniProt P46019)
inactive: [1] 0.028 | [2] 0 | [3] 0.028 | [4] 0.053 | Nexturastat A -0.038 | vemurafenib -0.014 | [5] 0.052 | [6] -0.07 | givinostat 0.048 | barasertib 0.057

PTPA (UniProt A6PVN8)
inactive: [1] 0.062 | [2] -0.128 | [3] -0.15 | Nexturastat A -0.038 | vemurafenib -0.065 | [5] -0.11 | [6] 0.038 | barasertib 0.01
active: givinostat -0.857

PYGB (UniProt P11216)
active: [1] -0.284
inactive: [2] 0.015 | [3] 0.008 | [4] 0.005 | Nexturastat A -0.074 | vemurafenib 0.009 | [5] -0.023 | [6] -0.044 | givinostat 0.012 | barasertib 0.001

PHKA1 (UniProt P46020)
inactive: [1] -0.027 | [2] -0.155 | [3] -0.062 | [4] -0.033 | Nexturastat A 0.047 | [5] 0.019 | [6] 0.076 | givinostat -0.024 | barasertib -0.133

PRPF38B (UniProt Q5VTL8)
inactive: [1] -0.001 | [2] 0.001 | [3] -0.012 | [4] 0.015 | Nexturastat A -0.011 | vemurafenib 0.043 | [5] 0.042 | [6] -0.006 | givinostat 0.007 | barasertib 0.012

PEX5 isoform 4 (UniProt P50542)
inactive: [1] 0.089 | [2] -0.018 | Nexturastat A 0.145 | vemurafenib -0.066 | givinostat 0.127

PPP1CA (UniProt P62136)
inactive: [1] -0.024 | [2] -0.019 | [3] -0.071 | [4] 0.164 | Nexturastat A -0.09 | vemurafenib -0.023 | [5] -0.05 | [6] 0 | givinostat -0.009 | barasertib 0.035

PLCL1 (UniProt Q15111)
Chain of UniProt Q15111 (Q15111 whole entry, looked up): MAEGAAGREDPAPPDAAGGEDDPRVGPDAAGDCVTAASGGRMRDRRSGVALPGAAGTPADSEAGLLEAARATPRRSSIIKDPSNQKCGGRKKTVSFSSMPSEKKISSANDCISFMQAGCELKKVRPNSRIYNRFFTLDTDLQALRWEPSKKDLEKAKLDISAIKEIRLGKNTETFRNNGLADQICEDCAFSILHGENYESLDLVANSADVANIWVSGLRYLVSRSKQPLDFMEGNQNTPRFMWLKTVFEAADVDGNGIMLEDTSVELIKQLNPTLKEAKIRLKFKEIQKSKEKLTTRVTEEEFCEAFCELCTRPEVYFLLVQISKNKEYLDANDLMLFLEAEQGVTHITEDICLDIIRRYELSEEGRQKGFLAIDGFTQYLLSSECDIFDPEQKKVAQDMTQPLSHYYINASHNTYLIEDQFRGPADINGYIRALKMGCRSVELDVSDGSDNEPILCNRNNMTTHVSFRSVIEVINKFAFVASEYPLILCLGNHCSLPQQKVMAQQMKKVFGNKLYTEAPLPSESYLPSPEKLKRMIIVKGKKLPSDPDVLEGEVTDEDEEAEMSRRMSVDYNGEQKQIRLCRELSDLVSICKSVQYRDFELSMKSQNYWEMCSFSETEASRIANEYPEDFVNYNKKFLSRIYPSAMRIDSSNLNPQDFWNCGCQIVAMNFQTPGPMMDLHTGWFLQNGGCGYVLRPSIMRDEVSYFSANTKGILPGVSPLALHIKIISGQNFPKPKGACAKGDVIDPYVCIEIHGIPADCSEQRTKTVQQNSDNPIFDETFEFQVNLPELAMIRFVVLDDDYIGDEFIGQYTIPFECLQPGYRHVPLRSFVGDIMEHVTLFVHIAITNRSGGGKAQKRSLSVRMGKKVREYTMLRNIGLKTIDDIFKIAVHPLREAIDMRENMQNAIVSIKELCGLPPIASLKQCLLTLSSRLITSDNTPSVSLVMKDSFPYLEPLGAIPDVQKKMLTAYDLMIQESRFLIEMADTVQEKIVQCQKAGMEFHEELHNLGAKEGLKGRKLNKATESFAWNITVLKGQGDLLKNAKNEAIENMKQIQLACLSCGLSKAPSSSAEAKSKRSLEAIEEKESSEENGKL
inactive: [1] 0.056 | [2] -0.061 | [4] 0.03 | Nexturastat A 0.253 | vemurafenib 0.068 | [6] 0.159 | givinostat 0.21 | barasertib 0.205

PCBP2 (UniProt F8VRH0)
inactive: [1] 0.419 | [3] 0.019 | [4] 0.172 | Nexturastat A 0.136 | vemurafenib -0.235 | [5] 0.123 | [6] -0.199 | givinostat 0.04 | barasertib -0.201

PLK1 (UniProt P53350)
inactive: [1] 0.003 | [2] -0.052 | [3] -0.03 | [4] -0.012 | Nexturastat A 0.003 | vemurafenib 0.018 | [5] 0.029 | [6] 0.042 | barasertib 0.015
active: givinostat -0.314

PNPLA4 (UniProt P41247)
Chain of UniProt P41247 (P41247 whole entry, looked up): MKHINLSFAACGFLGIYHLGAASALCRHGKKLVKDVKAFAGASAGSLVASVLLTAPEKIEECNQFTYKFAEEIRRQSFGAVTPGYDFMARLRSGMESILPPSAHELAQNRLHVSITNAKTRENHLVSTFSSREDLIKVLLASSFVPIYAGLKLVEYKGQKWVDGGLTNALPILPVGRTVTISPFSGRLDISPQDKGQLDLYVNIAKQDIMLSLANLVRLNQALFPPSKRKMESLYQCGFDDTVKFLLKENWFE
active: givinostat 1.1
inactive: [1] 0.418 | [2] -0.04 | [3] 0.409 | [4] 0.273 | vemurafenib -0.093 | [5] -0.025 | [6] -0.277 | barasertib 0.042

PEA15 isoform 2 (UniProt Q15121)
Chain of UniProt Q15121 (Q15121 whole entry, looked up): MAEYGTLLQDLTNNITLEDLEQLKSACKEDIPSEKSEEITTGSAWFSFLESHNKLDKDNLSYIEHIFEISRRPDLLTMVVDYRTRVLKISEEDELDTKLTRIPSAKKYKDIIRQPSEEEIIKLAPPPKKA
inactive: [1] 0.004 | [2] -0.039 | [3] 0.042 | [4] -0.008 | Nexturastat A -0.071 | vemurafenib 0.002 | [5] 0.122 | [6] -0.003 | givinostat 0.003 | barasertib 0.082

PPP1R12C (UniProt Q9BZL4)
inactive: [1] -0.048 | [2] 0.027 | [3] 0.124 | Nexturastat A 0.154 | vemurafenib -0.023 | [5] 0.265 | [6] 0.04 | givinostat 0.089 | barasertib 0.112

PC (UniProt P11498)
Chain of UniProt P11498 (P11498 whole entry, looked up): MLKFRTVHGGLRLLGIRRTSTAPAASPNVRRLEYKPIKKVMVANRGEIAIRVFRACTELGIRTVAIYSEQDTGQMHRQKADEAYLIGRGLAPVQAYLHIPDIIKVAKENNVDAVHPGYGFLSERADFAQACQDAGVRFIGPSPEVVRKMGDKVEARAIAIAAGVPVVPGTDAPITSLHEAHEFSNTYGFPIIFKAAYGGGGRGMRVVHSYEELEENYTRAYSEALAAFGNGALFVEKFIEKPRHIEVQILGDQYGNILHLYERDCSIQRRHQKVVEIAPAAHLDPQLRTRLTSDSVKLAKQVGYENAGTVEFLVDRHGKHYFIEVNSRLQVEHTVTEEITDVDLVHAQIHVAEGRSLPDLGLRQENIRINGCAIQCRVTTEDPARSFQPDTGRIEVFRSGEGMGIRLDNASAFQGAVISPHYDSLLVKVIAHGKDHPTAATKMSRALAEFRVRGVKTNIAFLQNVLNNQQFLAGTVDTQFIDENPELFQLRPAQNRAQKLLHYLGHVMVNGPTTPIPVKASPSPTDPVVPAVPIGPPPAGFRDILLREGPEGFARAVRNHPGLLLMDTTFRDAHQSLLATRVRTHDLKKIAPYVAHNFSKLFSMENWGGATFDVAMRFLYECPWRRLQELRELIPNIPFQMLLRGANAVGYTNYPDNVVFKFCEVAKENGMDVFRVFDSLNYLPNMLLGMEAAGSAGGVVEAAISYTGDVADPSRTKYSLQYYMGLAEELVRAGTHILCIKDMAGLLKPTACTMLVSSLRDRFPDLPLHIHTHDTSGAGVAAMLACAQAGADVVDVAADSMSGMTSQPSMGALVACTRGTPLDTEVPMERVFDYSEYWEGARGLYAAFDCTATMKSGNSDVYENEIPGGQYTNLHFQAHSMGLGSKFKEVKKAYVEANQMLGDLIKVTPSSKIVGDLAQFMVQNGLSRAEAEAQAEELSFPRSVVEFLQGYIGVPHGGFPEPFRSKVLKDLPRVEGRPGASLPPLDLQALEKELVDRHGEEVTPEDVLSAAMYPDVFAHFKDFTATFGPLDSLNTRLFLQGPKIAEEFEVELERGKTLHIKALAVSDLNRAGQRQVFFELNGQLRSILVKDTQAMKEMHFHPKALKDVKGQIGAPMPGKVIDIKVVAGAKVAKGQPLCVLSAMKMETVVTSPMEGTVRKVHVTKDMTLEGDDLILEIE
inactive: [1] 0.07 | [2] -0.103 | [3] 0.038 | [4] 0.012 | Nexturastat A -0.07 | vemurafenib 0 | [5] 0.032 | [6] 0.039 | givinostat 0.022 | barasertib 0.009

PDCD4 (UniProt Q53EL6)
inactive: [1] 0.029 | [2] -0.043 | [3] 0.012 | [4] 0.016 | Nexturastat A -0.11 | vemurafenib 0.083 | [5] 0.107 | [6] -0.06 | givinostat 0.103 | barasertib 0.002

POLR2D (UniProt O15514)
inactive: [1] -0.022 | [2] -0.005 | [3] 0.002 | [4] 0.004 | Nexturastat A 0.027 | vemurafenib 0.046 | [5] -0.006 | [6] -0.014 | givinostat -0.267 | barasertib -0.031

PRR14L (UniProt Q5THK1)
inactive: [3] -0.039 | [5] -0.038
active: vemurafenib -0.62

PMS2CL (UniProt Q68D20)
Chain of UniProt Q68D20 (Q68D20 whole entry, looked up): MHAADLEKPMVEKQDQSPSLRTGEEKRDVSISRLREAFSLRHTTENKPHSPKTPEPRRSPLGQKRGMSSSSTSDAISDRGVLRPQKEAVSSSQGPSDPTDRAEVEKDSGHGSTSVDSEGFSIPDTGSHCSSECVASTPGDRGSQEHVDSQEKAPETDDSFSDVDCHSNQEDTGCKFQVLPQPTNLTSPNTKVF
inactive: [2] 0.089 | Nexturastat A -0.109 | [6] 0.129

PSMA3 (UniProt H0YJ03)
inactive: [2] 0.019 | [3] 0.019 | [4] -0.194 | vemurafenib -0.145 | [5] -0.134

PDE4DIP (UniProt E9PS60)
inactive: [4] 0.013 | vemurafenib -0.214 | givinostat 0.016

PRKD2 (UniProt M0R346)
inactive: [1] -0.011 | Nexturastat A 0.236 | barasertib -0.337

PHRF1 (UniProt Q9P1Y6)
Chain of UniProt Q9P1Y6 (Q9P1Y6 whole entry, looked up): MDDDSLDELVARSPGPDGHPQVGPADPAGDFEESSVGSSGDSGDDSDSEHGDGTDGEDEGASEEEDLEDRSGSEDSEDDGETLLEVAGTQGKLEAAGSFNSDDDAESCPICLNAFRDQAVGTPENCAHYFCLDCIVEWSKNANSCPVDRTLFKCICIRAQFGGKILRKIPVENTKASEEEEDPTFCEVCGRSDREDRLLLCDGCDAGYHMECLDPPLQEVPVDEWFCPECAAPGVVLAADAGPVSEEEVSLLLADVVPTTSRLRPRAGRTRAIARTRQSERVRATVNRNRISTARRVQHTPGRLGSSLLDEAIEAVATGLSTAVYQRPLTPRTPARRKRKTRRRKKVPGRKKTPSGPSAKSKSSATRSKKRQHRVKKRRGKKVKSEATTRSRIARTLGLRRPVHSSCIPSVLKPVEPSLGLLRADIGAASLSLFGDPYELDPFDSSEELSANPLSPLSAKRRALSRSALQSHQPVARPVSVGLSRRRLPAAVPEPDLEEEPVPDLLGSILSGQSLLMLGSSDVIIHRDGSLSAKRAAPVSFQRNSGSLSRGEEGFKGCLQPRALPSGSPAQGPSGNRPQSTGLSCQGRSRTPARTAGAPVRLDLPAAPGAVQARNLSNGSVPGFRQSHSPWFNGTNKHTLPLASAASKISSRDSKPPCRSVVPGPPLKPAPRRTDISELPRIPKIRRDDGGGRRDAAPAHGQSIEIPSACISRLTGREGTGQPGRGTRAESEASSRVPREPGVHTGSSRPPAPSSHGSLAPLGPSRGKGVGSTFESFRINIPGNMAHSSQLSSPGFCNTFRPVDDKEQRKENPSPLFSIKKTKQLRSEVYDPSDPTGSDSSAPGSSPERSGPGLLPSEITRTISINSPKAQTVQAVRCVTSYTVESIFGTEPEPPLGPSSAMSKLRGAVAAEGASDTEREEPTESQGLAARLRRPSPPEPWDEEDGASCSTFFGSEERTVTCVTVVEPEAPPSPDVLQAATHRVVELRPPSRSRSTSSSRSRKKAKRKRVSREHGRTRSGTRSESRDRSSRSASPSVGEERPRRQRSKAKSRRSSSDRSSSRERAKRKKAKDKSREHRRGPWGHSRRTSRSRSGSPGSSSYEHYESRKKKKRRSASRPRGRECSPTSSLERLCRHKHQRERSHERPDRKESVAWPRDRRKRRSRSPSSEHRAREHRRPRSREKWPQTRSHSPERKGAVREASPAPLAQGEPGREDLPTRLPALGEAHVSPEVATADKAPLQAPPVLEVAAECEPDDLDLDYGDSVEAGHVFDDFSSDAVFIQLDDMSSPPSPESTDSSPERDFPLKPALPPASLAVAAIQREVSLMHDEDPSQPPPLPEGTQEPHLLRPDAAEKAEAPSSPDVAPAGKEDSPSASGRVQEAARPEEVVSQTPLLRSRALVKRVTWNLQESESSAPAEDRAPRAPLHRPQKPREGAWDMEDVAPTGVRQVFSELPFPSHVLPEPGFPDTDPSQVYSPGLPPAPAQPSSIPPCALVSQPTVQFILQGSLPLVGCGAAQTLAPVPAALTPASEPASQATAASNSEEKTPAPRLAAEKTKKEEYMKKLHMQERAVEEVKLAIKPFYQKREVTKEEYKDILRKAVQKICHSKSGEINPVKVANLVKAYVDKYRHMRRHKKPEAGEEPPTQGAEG
inactive: [2] -0.052 | [3] -0.034 | [5] -0.058 | [6] 0.146 | givinostat 0.034

PIM1 isoform 2 (UniProt P11309)
inactive: [6] -0.566

PRKX (UniProt P51817)
Chain of UniProt P51817 (P51817 whole entry, looked up): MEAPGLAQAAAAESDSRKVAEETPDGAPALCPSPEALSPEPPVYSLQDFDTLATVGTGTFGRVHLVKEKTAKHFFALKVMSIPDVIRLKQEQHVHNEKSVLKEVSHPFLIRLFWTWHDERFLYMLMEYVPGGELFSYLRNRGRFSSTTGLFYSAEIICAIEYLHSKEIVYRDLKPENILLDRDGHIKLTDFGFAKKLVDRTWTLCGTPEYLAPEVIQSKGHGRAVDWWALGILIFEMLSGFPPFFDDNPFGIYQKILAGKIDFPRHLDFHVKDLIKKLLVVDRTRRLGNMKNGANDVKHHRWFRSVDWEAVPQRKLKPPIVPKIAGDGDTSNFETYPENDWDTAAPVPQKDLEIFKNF
inactive: [6] -0.103 | givinostat 0.036 | barasertib 0.126

PAN2 (UniProt Q504Q3)
inactive: vemurafenib -0.128 | barasertib 0.088

PSD3 (UniProt Q9NYI0)
inactive: [2] -0.059 | [3] -0.01 | [4] 0.023 | vemurafenib -0.019 | [5] 0.049 | [6] 0.025

PTTG1IP (UniProt P53801)
Chain of UniProt P53801 (P53801 whole entry, looked up): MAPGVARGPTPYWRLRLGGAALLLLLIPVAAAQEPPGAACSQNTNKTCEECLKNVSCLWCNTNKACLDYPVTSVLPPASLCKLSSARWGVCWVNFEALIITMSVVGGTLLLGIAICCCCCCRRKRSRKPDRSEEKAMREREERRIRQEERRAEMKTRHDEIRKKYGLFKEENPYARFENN
inactive: [1] 0.122 | [3] -0.107 | [4] -0.062 | Nexturastat A -0.024 | vemurafenib -0.059 | [5] 0.02 | [6] 0.008 | givinostat -0.124 | barasertib -0.025

PSMC1 (UniProt G3V4X1)
inactive: [3] -0.384 | [5] -0.154 | givinostat 0.095

PSMB9 (UniProt P28065)
inactive: [1] -0.137 | [3] -0.032 | [4] -0.342 | Nexturastat A -0.233 | vemurafenib -0.08 | [5] -0.047 | givinostat -0.179 | barasertib 0.12

PDE4A (UniProt P27815)
inactive: [2] -0.028 | [3] -0.047 | [4] 0.062 | Nexturastat A 0.061 | vemurafenib 0.006 | [5] 0.024 | givinostat 0.015 | barasertib 0.049

PCF11 (UniProt O94913)
inactive: [2] 0.045 | [3] 0.019 | [4] -0.018 | vemurafenib -0.058 | [5] 0.006 | [6] -0.3 | barasertib -0.168

PPP2R5C isoform 2 (UniProt Q13362)
inactive: [2] -0.047 | [4] 0.022 | [6] -0.016 | givinostat 0.048 | barasertib 0.055

PLCXD1 (UniProt Q9NUJ7)
inactive: [2] 0.05 | barasertib -0.003

PTEN isoform 2 (UniProt P60484)
inactive: [2] -0.035 | [3] 0.13 | [4] 0.064 | [5] -0.016 | givinostat -0.086

PSMD8 (UniProt K7ERW6)
inactive: [4] -0.283 | vemurafenib -0.236

PSMA3 (UniProt G3V4X5)
inactive: [2] -0.046 | [3] -0.117 | [4] 0.184 | vemurafenib -0.012 | [5] 0.013 | barasertib 0.103
